From ChEMBL document CHEMBL3988442, “University of Dundee, Small-Polar-MMV Screening Library” (2021)
The whole screen tested about 48,000 compounds, of which about 13,000 (27%) showed an effect of 50% or more. The list shows a part of the results.

What follows are compounds tested on Wolbachia pipientis (assay: Anti-Wolbachia Cell-Based Screen). Conditions: 5 µM.
Assay type: functional
Design: scale not given: in the data most compounds retested in dose-response had high values

| Compound | Percent Effect |
| --- | --- |
| N#CC(NC(=O)CCCOc1cccnc1)c1ccc(F)cc1F (stereo not drawn) | 86.86% |
| CNS(=O)(=O)c1cccc(CNc2cc(C(F)(F)F)ccn2)c1 | -5.444% |
| CCOCc1nccc(-c2ccc(OCC)c(C(=O)O)c2)n1 | -8.809% |
| O=C(O)C(F)(F)F.c1coc(CN2CCCn3c(nnc3Cn3cccc3)C2)c1 | 110.6% |
| O=C(CNC(=O)c1ccc(Cl)cc1)Nc1nccs1 | 62.52% |
| O=C1CCC2(CCCN(CCn3cc(Cl)cn3)C2)CN1C1CCCC1 (stereo not drawn) | 113% |
| OCC1(CC2CC2)CCCN(Cc2cnc(N3CCOCC3)nc2)C1 (stereo not drawn) | 1.203% |
| CCn1nc(C(=O)N2CCCC2c2noc(C3CC3)n2)ccc1=O (stereo not drawn) | -10.37% |
| CCN(CC)CCNC(=O)c1ccn(COc2cc(C)cc(C)c2)n1 | 5.075% |
| COC(=O)c1ccoc1CN(C)Cc1cc(OC)c(OC)cc1C | 109.7% |
| CCC(=O)NCC(=O)N(C)C(c1ccc(Cl)cc1)c1cccnc1 (stereo not drawn) | 138.5% |
| Cc1oc(C(=O)O)cc1S(=O)(=O)Nc1cc(Br)ccc1Cl | 106.9% |
| CCN1CCC2(CN(C(C)=O)CC23CCN(C(=O)N(C)C)CC3)C1=O (stereo not drawn) | -7.709% |
| Cn1cc(CN2CCc3c(nnn3C)C2COCc2ccccc2)cn1.O=C(O)C(F)(F)F (stereo not drawn) | -8.957% |
| Cn1c(SCC(O)COCc2ccccc2Cl)nnc1C1CC1 (stereo not drawn) | -19.68% |
| CN1CC(=O)N(c2cccc(F)c2)CC12CCN(CCO)C2.O=C(O)C(F)(F)F.O=C(O)C(F)(F)F (stereo not drawn) | 1.497% |
| CNC(=O)c1coc(-c2csc(C)n2)c1 | 7.776% |
| CN1CCCC(c2nnc3n2CCN(S(=O)(=O)c2ccccc2Cl)C3)C1 (stereo not drawn) | 97.31% |
| Cn1cc(CN2CCC(CCC(=O)Nc3ccccc3Cl)CC2)cn1 | 1.121% |
| Cc1ccc2c(c1)SCC(=O)N2CC(=O)N1CCC[C@H]1c1nc(C)no1 | 9.485% |
| CN1C[C@@H]2COC[C@]2(C(=O)NCCc2cccs2)C1.O=C(O)C(F)(F)F | -4.441% |
| Cc1ccccc1-n1ncc(C(=O)N2CCCC2c2cnn(C)c2)c1C (stereo not drawn) | -2.042% |
| O=C(O)C(F)(F)F.O=S(=O)(C1CC1)N1CCO[C@@H]2CN(Cc3cccs3)C[C@@H]2C1 | 3.839% |
| CC(NCc1cccc(COC2CCCC2)c1)c1cnn(C)c1 (stereo not drawn) | 126.5% |
| CS(=O)(=O)c1nccn1Cc1ccc(C(N)=O)cc1 | -9.833% |
| C[C@H](O)CNC(=O)c1cnc(-c2ccccc2)nc1O | -14.22% |

| Compound | Percent Effect |
| --- | --- |
| CC[C@@H]1N(Cc2ccc(C)s2)CCC[C@]12CCC(=O)N2C.O=C(O)C(F)(F)F | 100.7% |
| OC1CCN(Cc2ccc(CNc3ncc(Cl)cc3F)cc2)CC1 | 12.54% |
| O=C(NC[C@H]1OC[C@@H](NC2CCOCC2)[C@@H]1O)Nc1ccccc1 | 14.81% |
| CC(=O)N1CCN(C(=O)CCc2cc(Br)cs2)CC1 | -5.733% |
| CCOc1ccccc1CCN1Cc2ncccc2C1=O | 5.291% |
| Cn1c(C(F)(F)F)nn(CCNC(=O)c2cnc3ccccc3n2)c1=O | 1.982% |
| COCc1nnc(-c2cccc(C(=O)OC(C)C)c2)o1 | -21.92% |
| Cc1ccccc1S(=O)(=O)Cc1nsc(N(C)C)n1 | -10.46% |
| Clc1cccc(-c2noc(CCN3CCN(c4ccncc4)CC3)n2)c1 | 4.288% |
| CN(CC(=O)N(C)C1CC1)C1CCN(c2ccc(Cl)cc2)CC1 | -1.318% |
| O=C(NCc1nc(C2CC2)no1)N1CCOC(c2ccccc2F)C1 (stereo not drawn) | 3.199% |
| COc1ccc(S(=O)(=O)N2CCN(C)c3ncccc3C2)cc1.O=C(O)C(F)(F)F | 100.8% |
| Cc1nc(CN2CCO[C@H]3CN(C(=O)c4cccn4C)C[C@H]32)cs1 | 4.285% |
| CC(NC(N)=O)C(=O)Nc1ccc(OCc2cccc(F)c2)c(F)c1 (stereo not drawn) | -7.991% |
| OCC(CO)N1CCC(c2nnc(Cn3ccnc3)n2C2CC2)CC1 | 11.43% |
| CCc1nc(CC)n(CC(=O)NCc2ccccc2C)n1 | 109.4% |
| COc1cc(CNCCn2cccn2)c2c(c1)CC(C)O2 (stereo not drawn) | -3.376% |
| N#Cc1cc(F)ccc1CN1CCCCC1Cn1cncn1 (stereo not drawn) | 7.796% |
| O=C(O)c1ccnc(-c2ccnc(N3CCC(F)(F)CC3)n2)c1 | -4.386% |
| Cc1nc(C2CCCN(C(=O)c3ccnc(N(C)C)c3)C2)no1 (stereo not drawn) | 127.7% |
| Cc1ccnn1CCC(=O)N1CCCC[C@@]2(C)[C@@H]1CCC(=O)N2C | 76.68% |
| CCc1cnc(N2CCC(=O)N(CC3CC3)C(C(C)C)C2)nc1 (stereo not drawn) | -22.71% |
| COc1ccccc1OC1(C(=O)O)CCN(c2ncccc2F)CC1 | -11.09% |
| N#Cc1ccc(N2CCCC2Cn2cncn2)nc1 (stereo not drawn) | 6.543% |
| Cn1ccnc1CN1CCN(CC(O)c2ccco2)CC1 (stereo not drawn) | 3.847% |
| Cc1nc(CCCNC(=O)c2c(F)cc(F)cc2F)n[nH]1 | 108.5% |

| Compound | Percent Effect |
| --- | --- |
| O=C(c1ccc(=O)[nH]n1)N1CCCC1CCc1ccccc1 (stereo not drawn) | -7.859% |
| O=C(NC1CC2(CCN(CCO)CC2)c2ccccc21)c1ccsc1.O=C(O)C(F)(F)F (stereo not drawn) | -2.437% |
| CN(C)c1nc(N)nc(CSCCC(=O)Nc2ccc(F)cc2)n1 | -6.74% |
| CCCN1CCC(c2cc(CCOc3ccc(C(F)(F)F)cc3)[nH]n2)C1 (stereo not drawn) | 115.7% |
| CN1CCN(C(C)(C)CNC(=O)C2CCCN2S(C)(=O)=O)CC1 (stereo not drawn) | 10.51% |
| COc1ccc(Cl)cc1NCC(=O)N(Cc1cccnc1)C1CC1 | 0.4709% |
| COCCN(CCOC)C(=O)c1ccn(-c2ccccc2Cl)n1 | 2.098% |
| COc1c(Br)cccc1CCNC(=O)c1ncoc1C | -6.421% |
| COCCCNC(=O)C1CCN(CC2(O)CCC(C)CC2)CC1 (stereo not drawn) | -1.754% |
| CC(=O)N1CCC2(CC1)CN(C(=O)c1ccc3c(c1)OCCO3)C2 | -18.73% |
| Cc1nc(C)n(CC2CCCCN2CC(=O)Nc2cc(C)on2)n1 (stereo not drawn) | 106.4% |
| COc1ccc(OCc2nc(C(=O)N3CCCNC(=O)C3)co2)cc1 | -7.469% |
| COc1c(C2CCCN2Cc2c(C)noc2C)c(C)nn1C (stereo not drawn) | -0.2322% |
| CC(C)n1nc2c(cc1=O)CN(CC1CCCCO1)CC2 (stereo not drawn) | 3.458% |
| CCC(=O)N1CCC(c2nnc(Cn3cncn3)n2C2CC2)CC1 | -3.377% |
| CS(=O)(=O)CCC(=O)N1CCC2(CCCN(C3CCOCC3)C2=O)C1 (stereo not drawn) | -5.583% |
| O=C(C1CCOC1)N1CCC2(CC1)Cc1ccccc1CNC2=O (stereo not drawn) | -36.36% |
| CC(=O)NC1CCN(c2cc(-c3ccccc3)nc3c(C)c(C)nn23)C1 (stereo not drawn) | -1.812% |
| O=C(C1CCCOC1)N1CCCCc2ccccc21 (stereo not drawn) | -3.66% |
| Cc1ccccc1-c1noc(CN2CCn3c(nnc3C3CC3)C2)n1 | 9.498% |
| Cc1csc(C2CCCCN2C(=O)COCc2nc(C)no2)n1 (stereo not drawn) | -7.815% |
| O=C(Nc1ccccc1F)N(CCO)CCOCC(F)(F)F | -14.38% |
| CC(NCCN1CCN(C(=O)C2CCCC2)CC1)c1cnn(C)c1 (stereo not drawn) | 3.842% |
| CCN1C[C@@H]2CN(C(=O)c3ccsc3)C[C@@H]2C1=O | -7.34% |
| Cc1nc(N(C)C)nc(-c2cccc(-c3ccn(CCCF)n3)c2)c1C | 99.28% |
| Cc1cccc2cc(C(=O)N3CCC(F)(F)CC3)n(C)c12 | 5.497% |

| Compound | Percent Effect |
| --- | --- |
| COc1cc2c(cc1OC)S(=O)(=O)N(Cc1cccc(C)c1)C2=O | -2.103% |
| Cc1ccc(F)c2c1CCCN2C(=O)Cc1c(C)nn(C)c1C | -7.331% |
| Cn1cc(-c2cc(C(F)F)n3nc(CCC(=O)O)nc3n2)cn1 | 133.7% |
| Fc1ccc2c(c1)CCC2NCc1ccc(N2CCOCC2)cc1 (stereo not drawn) | -1.344% |
| CO[C@H]1CN(c2ccccc2)S(=O)(=O)[C@@]12CCN(Cc1ccccc1)C2 | 88.28% |
| Cc1nc(C)n(CC2CCCN(Cc3nc(C4CC4)no3)C2)n1 (stereo not drawn) | 2.839% |
| COCc1ccc(C(=O)N2CCC(Oc3ccccc3)(C(=O)O)CC2)o1 | -4.026% |
| COc1ccccc1NC(=O)NCc1cn[nH]c1 | 15.69% |
| c1ccc(CNc2ncc(CN3CCCN4CCC[C@H]4C3)cn2)cc1 | -5.428% |
| Nc1nccc(C2CN(Cc3ccc(-c4ccccc4C(=O)O)o3)C2)n1 | 91.52% |
| Cn1cnnc1C1CCN(C(=O)c2cc(-c3ccccc3)on2)CC1 | 84.11% |
| O=C(Nc1ccccc1Oc1cccc(F)c1)NC1CCS(=O)(=O)C1 (stereo not drawn) | 9.337% |
| CCOC(=O)N1CCN(C(=O)c2sc(-c3ccc(F)cc3)nc2C)CC1 | 5.729% |
| Cc1ccc(-n2c(COCC(=O)O)nc3c(C)cccc32)nc1 | -11.98% |
| CN1CCC(N2CCC[C@H]2c2nc(-c3cncnc3N)no2)CC1 | -6.986% |
| Cc1cccc2sc(NC(=O)CN3CCCC4(CC3)CNC(=O)O4)nc12 (stereo not drawn) | -7.394% |
| COCCN1CCCC(c2nccnc2Nc2nc(C)cs2)C1 (stereo not drawn) | 86.28% |
| COc1ccc(CCNC(=O)CN2CCOCS2(=O)=O)cc1 | -7.481% |
| CC1CCN(CC(O)CN2CCn3c(nnc3C3CC3)C2)CC1 (stereo not drawn) | -2.379% |
| Cc1cc2c(=O)n3c(nc2s1)CCN(C(=O)c1scnc1C)CC3 | -10.56% |
| CCn1c(CC2CCN(C(=O)c3ccnn3C)CC2)n[nH]c1=O | 13.3% |
| Cc1cnc(C)c(-c2cc(O)c3c(c2)CN(c2ncccn2)CCO3)n1 | -18.62% |
| CS(=O)(=O)NCC1CCCN(C(=O)COCc2ccccc2)C1 (stereo not drawn) | -4.256% |
| Cc1cccc(-c2nnc(C(C)NCCn3cc(C)cn3)o2)c1 (stereo not drawn) | -10.86% |
| C[C@@]1(O)CCN(Cc2cc[nH]n2)C[C@H]1Oc1cccc(F)c1 | 94.39% |
